Experimental findings from PubChem BioAssay (NCI) are described below.

Among the test systems are SR leukemia; RPMI-8226 leukemia; OVCAR-8 ovarian; OVCAR-5 ovarian; OVCAR-4 ovarian; SK-OV-3 ovarian; IGROV1 ovarian; OVCAR-3 ovarian; NCI/ADR-RES ovarian; HS 578T breast.
Common to all, as to assay: NCI-60 one-dose screen, 48 h (100 = growth as untreated, 0 = no growth, -100 = all killed)
Common to all, as to details: 10 µM unless noted

This is part of a sample that, as a whole, favours compounds with a hit. Of some 83,000 tested, about 20% had one in any assay.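 Step 1: grow cells in 96-well plates. Step 2: add test compound at a single concentration. Step 3: incubate 48 h. Step 4: record percent growth.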 Unmarked numbers belong to inactive results. Activity calls are given as the source filed them. Rule for the calls: active = growth percent below 10; inactive = the rest.

As to `c1ccc(C2=NN[C@H](c3cn(-c4ccccc4)nc3-c3ccccc3)C2)cc1`, the growth in the assay on SR leukemia is 90.9%; in the assay on RPMI-8226 leukemia, 86.7%; in the assay with OVCAR-8 ovarian it was 35.6%; in the assay on OVCAR-5 ovarian it was 83.6%; in the assay with OVCAR-4 ovarian, 14.8%; in the assay on SK-OV-3 ovarian, -1.38% (active). Moreover, the growth is 62.1% in the assay with IGROV1 ovarian, 2.11% (active) in the assay on OVCAR-3 ovarian and 48.9% in the assay on NCI/ADR-RES ovarian.

In the case of `Cc1ccc2c3c(c(=O)[nH]c2c1)C1(C(C#N)=C(N)O3)c2cc(Br)ccc2-c2ccc(Br)cc21`, the growth with SR leukemia is 22.2%; in the assay on RPMI-8226 leukemia, 14.8%; in the assay on OVCAR-8 ovarian, 0.183% (active); in the assay on OVCAR-5 ovarian, 18.3%; with OVCAR-4 ovarian it was -50% (active); in the assay on SK-OV-3 ovarian it was 47.7%. Moreover, the results for the growth with IGROV1 ovarian, in the assay on OVCAR-3 ovarian and in the assay on NCI/ADR-RES ovarian were -13.2% (active), -40.1% (active) and 54.1%, respectively.

For `N#CCSc1nnc2n(Cc3ccccc3)c(=O)c3c4c(sc3n12)CCCC4`, the growth is 94.8% in the assay with SR leukemia; -61.3% (active) in the assay with RPMI-8226 leukemia; 95.1% with OVCAR-8 ovarian; 92.2% in the assay with OVCAR-5 ovarian; 101% in the assay with OVCAR-4 ovarian; 107% in the assay with SK-OV-3 ovarian. The results for the growth in the assay on IGROV1 ovarian, with OVCAR-3 ovarian and in the assay with NCI/ADR-RES ovarian were 74.2%, 98.5% and 91%, respectively.

On to `COC(C(=O)[C@@H](O)[C@@H](C)O)[C@@H]1Cc2cc3cc(O[C@H]4C[C@@H](O[C@H]5C[C@@H](O)[C@H](O)C(C)O5)[C@H](O)C(C)O4)cc(O)c3c(O)c2C(=O)[C@H]1O[C@H]1C[C@@H](O[C@H]2C[C@@H](O[C@H]3C[C@@H](OC)[C@H](O)C(C)O3)[C@@H](O)C(C)O2)[C@H](O)C(C)O1` (stereo partly drawn), for which the growth with SR leukemia is 33.9%; in the assay with RPMI-8226 leukemia, 50%; in the assay on OVCAR-8 ovarian, 42.4%; with OVCAR-5 ovarian it was 54.3%; with OVCAR-4 ovarian, 64.5%; in the assay on SK-OV-3 ovarian it was 32.3%. Besides, the growth was 32.4% in the assay on IGROV1 ovarian, 61% in the assay on OVCAR-3 ovarian, 46.2% in the assay with HS 578T breast and 97.5% in the assay on NCI/ADR-RES ovarian.

As to `CNC(=O)c1cc(Oc2ccc3nc(NC(C)=O)sc3c2)ccn1`, the growth with SR leukemia is 85.4%; in the assay on RPMI-8226 leukemia it was 93.8%; with OVCAR-8 ovarian it was 99.9%; in the assay with OVCAR-5 ovarian, 103%; in the assay on OVCAR-4 ovarian, 95.9%; with SK-OV-3 ovarian, 107%. For the same compound, the results for the growth with IGROV1 ovarian, in the assay with OVCAR-3 ovarian and with NCI/ADR-RES ovarian were 104%, 105% and 98.1%, respectively.

As for `Cc1ccc(-n2c(=S)[nH]c3sc4c(c3c2=O)CCC(=O)C4)cc1`, the growth with SR leukemia is 28.5%; with RPMI-8226 leukemia it was 22.7%; with OVCAR-8 ovarian, 50.2%; in the assay on OVCAR-5 ovarian, 87.4%; in the assay with OVCAR-4 ovarian, 69.3%; with SK-OV-3 ovarian it was 91.6%. The growth with IGROV1 ovarian is 48.9%; in the assay with OVCAR-3 ovarian, 4.02% (active); with NCI/ADR-RES ovarian it was 27.1%.

In the case of `O=C(Nc1ncc(Cc2ccc(Cl)c(C(F)(F)F)c2)s1)c1ccc2nnsc2c1`, the growth was 57% in the assay with SR leukemia; 40.8% with RPMI-8226 leukemia; 54.8% in the assay on OVCAR-8 ovarian; 55.8% in the assay on OVCAR-5 ovarian; 50.7% in the assay on OVCAR-4 ovarian; 62.5% in the assay with SK-OV-3 ovarian. The figures for the growth with IGROV1 ovarian, in the assay on OVCAR-3 ovarian and in the assay with NCI/ADR-RES ovarian were 67.9%, 58.5% and 40.9%, respectively.

`O=C1C(Cl)=C(Oc2ccccc2)C(=O)c2ccccc21`: the growth in the assay on SR leukemia is 48.8%; with RPMI-8226 leukemia it was 35.2%; in the assay with OVCAR-8 ovarian, 85%; in the assay on OVCAR-5 ovarian, 118%; in the assay on OVCAR-4 ovarian, 106%; in the assay with SK-OV-3 ovarian, 103%. The growth in the assay with IGROV1 ovarian was 80.7%; in the assay with OVCAR-3 ovarian, 16%; in the assay with NCI/ADR-RES ovarian it was 88.6%.

In the case of `Cc1c(-c2nc3ccc(F)cc3c(=O)[nH]2)c2ccccc2n1C`, the growth in the assay with SR leukemia is 11.3%; in the assay on RPMI-8226 leukemia it was 40.9%; in the assay on OVCAR-8 ovarian, 46.9%; in the assay on OVCAR-5 ovarian it was 79.4%; in the assay with OVCAR-4 ovarian it was 59.4%; with SK-OV-3 ovarian, 43.2%. The growth in the assay with IGROV1 ovarian was 38.9%; in the assay with OVCAR-3 ovarian, 10.3%; in the assay with NCI/ADR-RES ovarian it was 21.9%.

In the case of `N#Cc1nn(-c2cc(=O)[nH]c3ccc(Cl)cc23)c(N)c1C#N`, the growth in the assay on SR leukemia is 0.706% (active); with RPMI-8226 leukemia, -24.6% (active); in the assay on OVCAR-8 ovarian it was 95.8%; in the assay on OVCAR-5 ovarian, 105%; with OVCAR-4 ovarian it was 91.5%; in the assay with SK-OV-3 ovarian, 74.6%. In addition, the figures for the growth in the assay on IGROV1 ovarian, in the assay with OVCAR-3 ovarian and with NCI/ADR-RES ovarian were 102%, 108% and 98.5%, respectively.

For `CC(=O)c1cc(O)c2ccccc2c1O`, the growth with SR leukemia was 110%; with RPMI-8226 leukemia, 46.4%; in the assay with OVCAR-8 ovarian, 86.3%; with OVCAR-5 ovarian, 109%; with OVCAR-4 ovarian it was 93.4%; in the assay on SK-OV-3 ovarian, 102%. The growth in the assay with IGROV1 ovarian was 52.8%; with HS 578T breast it was 123%; in the assay on NCI/ADR-RES ovarian, 87%.

`CCN1CCN(c2cc(C(=O)Nc3nc(-c4cc(OC)c(OC)c(OC)c4)cs3)cc(C(F)(F)F)c2)CC1`: the growth is 9.19% (active) in the assay on SR leukemia; 56.9% with RPMI-8226 leukemia; 65.1% in the assay on OVCAR-8 ovarian; 74.6% in the assay on OVCAR-5 ovarian; 68.9% with OVCAR-4 ovarian; 90.5% with SK-OV-3 ovarian. In addition, the results for the growth in the assay with IGROV1 ovarian, in the assay on OVCAR-3 ovarian and in the assay with NCI/ADR-RES ovarian were 41.5%, 81.3% and 55.8%, respectively.

`O=C(CI)NC1Oc2ccccc2-c2oc(=O)c(-c3ccccc3)cc21` (stereo not drawn): the growth in the assay with SR leukemia was -33.5% (active); in the assay with RPMI-8226 leukemia, -49.4% (active); in the assay on OVCAR-8 ovarian it was -27.9% (active); in the assay on OVCAR-5 ovarian, 12.8%; in the assay with OVCAR-4 ovarian it was -40.3% (active); in the assay on SK-OV-3 ovarian, 103%. Also, the growth was -59% (active) in the assay with IGROV1 ovarian, 44.3% with HS 578T breast and 36.7% in the assay with NCI/ADR-RES ovarian.

`COc1cc(OC)c2sc(-c3ccc(-n4cncc4-c4ccc(OC)c(OC)c4)cc3)nc2c1`: the growth is 50.7% in the assay on SR leukemia; 33.3% in the assay with RPMI-8226 leukemia; 71% with OVCAR-8 ovarian; 79.5% with OVCAR-5 ovarian; 52.9% in the assay with OVCAR-4 ovarian; 84.8% in the assay with SK-OV-3 ovarian. The values for the growth with IGROV1 ovarian, in the assay on OVCAR-3 ovarian and with NCI/ADR-RES ovarian were 67.2%, 43.7% and 56.4%, respectively.

Turning to `C#CCOc1ccc2ncnc(Nc3cccc(NC(=O)C=C)c3)c2c1`, the growth is 17.1% in the assay with SR leukemia; 80.2% in the assay with RPMI-8226 leukemia; 45.8% with OVCAR-8 ovarian; 89.6% with OVCAR-5 ovarian; 76% in the assay on OVCAR-4 ovarian; 60.6% in the assay on SK-OV-3 ovarian. Further, the results for the growth in the assay with IGROV1 ovarian, in the assay with OVCAR-3 ovarian and with NCI/ADR-RES ovarian were 33.8%, 60.6% and 80.2%, respectively.

Take `CN(CCOc1ccc(C#N)cc1)CCOc1ccc(C#N)cc1`: the growth is 49.6% in the assay with SR leukemia; 7.02% (active) in the assay with RPMI-8226 leukemia; 93.5% in the assay on OVCAR-8 ovarian; 79% in the assay on OVCAR-5 ovarian; 75% in the assay on OVCAR-4 ovarian; 46.8% in the assay on SK-OV-3 ovarian. The values for the growth in the assay on IGROV1 ovarian, in the assay with OVCAR-3 ovarian and in the assay with NCI/ADR-RES ovarian were 61.1%, 97.6% and 67.1%, respectively.

`CN(C)c1ccc(Nc2cc(-c3cccc(OC(F)(F)F)c3)nc3ccc(N4CCCC4)cc23)cc1`: the growth is -14.6% (active) with SR leukemia; -33% (active) in the assay on RPMI-8226 leukemia; -26.6% (active) with OVCAR-8 ovarian; 100% in the assay on OVCAR-5 ovarian; -73.8% (active) with OVCAR-4 ovarian; 98.6% in the assay with SK-OV-3 ovarian. The growth with IGROV1 ovarian was -17.9% (active); in the assay on HS 578T breast it was -1.71% (active).

On to `CCOC(=O)C1=C(NC)OCC1=O`, for which the growth in the assay with SR leukemia was 93.6%; with RPMI-8226 leukemia it was 99.6%; in the assay with OVCAR-8 ovarian it was 98.6%; with OVCAR-5 ovarian it was 115%; in the assay on OVCAR-4 ovarian, 112%; in the assay with SK-OV-3 ovarian it was 110%. The growth was 113% in the assay with IGROV1 ovarian, 109% in the assay with OVCAR-3 ovarian and 105% with NCI/ADR-RES ovarian.

Turning to `CCOc1nc(-c2ccccc2)cc2c(O)c(C(=O)NN)[nH]c(=O)c12`, the growth in the assay with SR leukemia was 90.8%; in the assay on RPMI-8226 leukemia it was 103%; with OVCAR-8 ovarian, 109%; in the assay with OVCAR-5 ovarian, 106%; in the assay on OVCAR-4 ovarian it was 100%; with SK-OV-3 ovarian, 113%. Moreover, the growth is 55.2% with IGROV1 ovarian, 79% in the assay on OVCAR-3 ovarian and 87.9% in the assay with NCI/ADR-RES ovarian.

For `CN1CCN(c2ccc(C(=O)Nc3cccc(C#Cc4cccc5[nH]nc(N)c45)c3)cc2C(F)(F)F)CC1`, the growth in the assay on SR leukemia is -17.7% (active); in the assay with RPMI-8226 leukemia, -13.7% (active); in the assay on OVCAR-8 ovarian, -14.5% (active); in the assay with OVCAR-5 ovarian, -43.1% (active); in the assay on OVCAR-4 ovarian, -0.309% (active); with SK-OV-3 ovarian, -42.6% (active). In addition, the growth in the assay with IGROV1 ovarian is -56.5% (active); in the assay with OVCAR-3 ovarian, -17.9% (active); in the assay on HS 578T breast it was -26% (active); in the assay on NCI/ADR-RES ovarian, -24.7% (active).

As to `Cc1ccc(-c2nc(/C=C3/C(=O)Nc4ccccc43)c3ccccn23)cc1`, the growth in the assay with SR leukemia is 73.4%; in the assay with RPMI-8226 leukemia it was 79.3%; in the assay on OVCAR-8 ovarian, 82%; with OVCAR-5 ovarian it was 80.5%; in the assay on OVCAR-4 ovarian it was 115%; with SK-OV-3 ovarian, 92.6%. Also, the growth is 22.9% with IGROV1 ovarian and 85.7% with HS 578T breast.

In the case of `CCN(C(=O)N1CCN(c2cc3c(cc2F)c(=O)c(C(=O)O)cn3C2CC2)CC1)c1nc(-c2ccc(Cl)cc2)cs1`, the growth was 6.27% (active) in the assay with SR leukemia; 12.8% with RPMI-8226 leukemia; 14.4% in the assay on OVCAR-8 ovarian; 24.5% with OVCAR-5 ovarian; 25.7% with OVCAR-4 ovarian; -11.9% (active) in the assay on SK-OV-3 ovarian. In addition, the growth in the assay on IGROV1 ovarian was -9.58% (active); in the assay on HS 578T breast, 20.7%; with NCI/ADR-RES ovarian, 4.67% (active).
